Experimental data from PubChem BioAssay AID2662 (National Center for Advancing Translational Sciences (NCATS), 2010).
Out of some 290,000 compounds screened, about 110 (0.038%) were called active. About 3% were inconclusive and are not listed. Calls follow the shape of the dose curve; as a rule, active = well fitted inhibition curve with a large enough effect in the polarisation, with a control signal flat (not every such curve was filed as active); inconclusive = small, poorly fitted or top-dose-only effect, or effect the other way, or a change in a side signal; inactive = no such curve, though single readings can be large or run the other way; the % refers to the polarisation. Shown is part of a subset that was picked to be rich in actives. A call without a number means that no potency is given here.

These molecules were tested against Histone-lysine N-methyltransferase 2A (Homo sapiens) (UniProt Q03164) (assay: qHTS Fluorescence Polarization Assay for Inhibitors of MLL CXXC domain - DNA interaction). Conditions: MLL-CXXC / FITC-HOXA9 DNA fluorescence polarization; series mostly up to 115 µM.
Histone-lysine N-methyltransferase 2A (Homo sapiens), sequence (Q03164 whole entry, looked up, the tested form may be a part): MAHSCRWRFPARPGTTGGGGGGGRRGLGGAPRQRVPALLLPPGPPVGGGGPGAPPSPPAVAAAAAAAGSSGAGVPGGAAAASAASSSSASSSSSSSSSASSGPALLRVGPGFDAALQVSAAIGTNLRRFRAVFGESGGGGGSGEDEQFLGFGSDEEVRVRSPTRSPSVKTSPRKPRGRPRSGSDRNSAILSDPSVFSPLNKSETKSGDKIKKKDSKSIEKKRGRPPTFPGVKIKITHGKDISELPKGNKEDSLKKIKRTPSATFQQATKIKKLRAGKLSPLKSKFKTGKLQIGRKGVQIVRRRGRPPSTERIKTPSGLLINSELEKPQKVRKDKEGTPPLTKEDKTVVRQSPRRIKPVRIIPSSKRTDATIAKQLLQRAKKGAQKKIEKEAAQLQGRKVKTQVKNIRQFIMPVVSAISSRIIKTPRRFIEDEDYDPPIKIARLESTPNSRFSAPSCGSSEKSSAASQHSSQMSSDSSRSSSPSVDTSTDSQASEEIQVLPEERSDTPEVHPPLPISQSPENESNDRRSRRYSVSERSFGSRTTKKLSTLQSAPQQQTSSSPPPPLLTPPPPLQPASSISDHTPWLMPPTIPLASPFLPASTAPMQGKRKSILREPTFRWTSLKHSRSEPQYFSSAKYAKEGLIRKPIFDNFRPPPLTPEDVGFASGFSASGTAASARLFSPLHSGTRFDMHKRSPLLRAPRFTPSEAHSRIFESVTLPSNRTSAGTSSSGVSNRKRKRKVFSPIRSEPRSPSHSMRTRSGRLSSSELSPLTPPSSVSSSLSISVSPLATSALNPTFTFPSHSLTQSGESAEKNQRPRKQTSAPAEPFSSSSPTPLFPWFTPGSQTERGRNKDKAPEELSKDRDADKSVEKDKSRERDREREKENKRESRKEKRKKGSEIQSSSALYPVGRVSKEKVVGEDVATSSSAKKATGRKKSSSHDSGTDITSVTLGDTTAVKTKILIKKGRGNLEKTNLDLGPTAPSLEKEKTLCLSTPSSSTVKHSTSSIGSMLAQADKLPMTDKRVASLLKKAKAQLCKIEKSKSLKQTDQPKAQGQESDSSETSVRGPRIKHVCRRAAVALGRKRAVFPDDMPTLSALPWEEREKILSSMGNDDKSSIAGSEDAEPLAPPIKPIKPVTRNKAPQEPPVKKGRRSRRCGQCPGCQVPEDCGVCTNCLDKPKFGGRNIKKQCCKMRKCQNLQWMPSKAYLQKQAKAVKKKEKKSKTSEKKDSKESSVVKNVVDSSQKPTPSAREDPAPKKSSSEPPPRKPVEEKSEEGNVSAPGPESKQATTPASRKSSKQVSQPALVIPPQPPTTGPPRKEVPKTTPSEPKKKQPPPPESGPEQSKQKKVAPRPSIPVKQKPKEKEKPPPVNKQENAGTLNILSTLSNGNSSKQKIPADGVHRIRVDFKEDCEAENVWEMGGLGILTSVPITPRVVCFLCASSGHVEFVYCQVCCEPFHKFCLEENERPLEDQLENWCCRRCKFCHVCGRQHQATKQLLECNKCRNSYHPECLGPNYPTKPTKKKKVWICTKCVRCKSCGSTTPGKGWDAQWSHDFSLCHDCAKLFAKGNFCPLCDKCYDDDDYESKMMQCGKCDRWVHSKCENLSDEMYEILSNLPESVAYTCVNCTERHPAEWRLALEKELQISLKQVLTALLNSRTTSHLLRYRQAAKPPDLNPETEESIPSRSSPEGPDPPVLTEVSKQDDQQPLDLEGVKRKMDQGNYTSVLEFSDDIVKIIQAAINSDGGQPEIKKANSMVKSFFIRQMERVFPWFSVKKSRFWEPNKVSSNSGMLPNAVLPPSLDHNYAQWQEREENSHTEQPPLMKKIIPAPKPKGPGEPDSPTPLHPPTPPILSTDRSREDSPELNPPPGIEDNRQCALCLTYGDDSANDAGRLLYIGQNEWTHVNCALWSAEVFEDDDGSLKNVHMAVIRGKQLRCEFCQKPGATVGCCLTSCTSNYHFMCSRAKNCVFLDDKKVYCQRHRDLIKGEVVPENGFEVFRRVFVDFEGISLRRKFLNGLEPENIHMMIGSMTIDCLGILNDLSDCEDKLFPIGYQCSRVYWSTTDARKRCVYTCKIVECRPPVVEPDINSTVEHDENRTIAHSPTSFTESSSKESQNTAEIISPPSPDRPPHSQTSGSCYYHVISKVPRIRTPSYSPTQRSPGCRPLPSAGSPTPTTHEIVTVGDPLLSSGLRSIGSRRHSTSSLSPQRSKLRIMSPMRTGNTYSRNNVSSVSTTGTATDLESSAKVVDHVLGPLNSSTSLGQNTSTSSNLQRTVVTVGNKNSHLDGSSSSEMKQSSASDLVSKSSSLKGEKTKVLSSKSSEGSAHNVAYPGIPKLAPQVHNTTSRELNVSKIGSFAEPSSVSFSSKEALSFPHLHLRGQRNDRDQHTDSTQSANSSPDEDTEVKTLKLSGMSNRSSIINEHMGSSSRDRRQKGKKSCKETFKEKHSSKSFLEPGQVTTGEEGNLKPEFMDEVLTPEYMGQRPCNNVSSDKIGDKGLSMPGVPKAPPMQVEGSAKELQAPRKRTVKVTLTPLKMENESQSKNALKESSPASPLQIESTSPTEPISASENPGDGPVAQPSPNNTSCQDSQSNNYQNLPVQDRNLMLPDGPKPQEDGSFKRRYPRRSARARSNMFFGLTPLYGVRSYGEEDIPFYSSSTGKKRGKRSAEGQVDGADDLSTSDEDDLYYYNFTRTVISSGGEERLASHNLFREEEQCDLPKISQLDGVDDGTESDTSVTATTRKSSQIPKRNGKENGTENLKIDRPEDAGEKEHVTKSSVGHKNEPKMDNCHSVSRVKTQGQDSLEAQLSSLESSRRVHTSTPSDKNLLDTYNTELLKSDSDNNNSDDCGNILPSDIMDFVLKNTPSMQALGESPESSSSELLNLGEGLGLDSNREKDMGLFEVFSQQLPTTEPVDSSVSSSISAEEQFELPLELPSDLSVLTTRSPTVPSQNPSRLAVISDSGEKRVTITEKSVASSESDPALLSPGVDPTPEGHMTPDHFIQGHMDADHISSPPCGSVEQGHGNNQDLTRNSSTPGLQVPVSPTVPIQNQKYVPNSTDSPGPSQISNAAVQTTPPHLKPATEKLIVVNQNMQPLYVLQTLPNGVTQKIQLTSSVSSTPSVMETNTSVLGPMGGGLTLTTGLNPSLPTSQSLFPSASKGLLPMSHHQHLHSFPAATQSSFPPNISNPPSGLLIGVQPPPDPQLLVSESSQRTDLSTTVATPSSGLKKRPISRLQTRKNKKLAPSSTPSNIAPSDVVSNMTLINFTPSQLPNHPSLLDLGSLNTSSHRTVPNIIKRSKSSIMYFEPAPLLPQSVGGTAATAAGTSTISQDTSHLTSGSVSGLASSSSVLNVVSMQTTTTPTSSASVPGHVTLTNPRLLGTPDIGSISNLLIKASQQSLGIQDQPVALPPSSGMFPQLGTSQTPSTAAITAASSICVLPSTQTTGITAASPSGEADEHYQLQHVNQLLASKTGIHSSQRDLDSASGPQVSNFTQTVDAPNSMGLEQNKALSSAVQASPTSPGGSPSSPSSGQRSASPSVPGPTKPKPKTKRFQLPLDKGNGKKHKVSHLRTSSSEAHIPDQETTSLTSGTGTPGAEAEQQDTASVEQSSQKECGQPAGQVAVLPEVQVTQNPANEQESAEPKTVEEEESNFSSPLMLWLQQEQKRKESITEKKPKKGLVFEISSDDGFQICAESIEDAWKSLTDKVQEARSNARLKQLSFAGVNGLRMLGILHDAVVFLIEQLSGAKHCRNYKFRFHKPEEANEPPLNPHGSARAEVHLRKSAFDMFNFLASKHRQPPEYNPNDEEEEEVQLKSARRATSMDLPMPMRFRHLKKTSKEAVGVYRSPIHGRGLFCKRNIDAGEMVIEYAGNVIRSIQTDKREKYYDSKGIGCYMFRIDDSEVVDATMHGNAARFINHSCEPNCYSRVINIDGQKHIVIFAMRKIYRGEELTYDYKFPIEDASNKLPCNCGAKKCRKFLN
From the text: NIH Chemical Genomics Center [NCGC] NIH Molecular Libraries Probe Production centers Network [MLPCN] MLPCN Grant: DA027717-01A1 Assay Submitter (PI): John Bushweller NCGC Assay Overview: The MLL (Mixed Lineage Luekemia) gene is involved in chromosomal translocation that results in either acute lymphoid leukemia (ALL) or acute myeloid leukemia (AML). Chromasomal translocation of MLL gene is responsible for the fusion of N-terminal MLL to more than 60 different partner genes in frame. Many of the MLL partner genes contain transcription activation domains or function as transcriptional activators. Despite the heterogeneity of fusion partners, the N-terminus of MLL fusion proteins always consists of the N-terminal menin binding motif and the CXXC domain. The MLL-CXXC domain specifically recognizes unmethylated CpG sequences of the HOX-A gene. Disruption of the MLL-CXXC and HOX-A gene interaction leads to down regulation of HOX-A gene expression and may potentially reverse leukemogenesis. We have miniaturized and optimized an in-vitro assay to screen for inhibitors of the MLL-CXXC domain and HOX-A DNA interaction, which could have utility in MLL fusion leukemias.
The affinity purified MLL-CXXC domain, unlabeled HOX-A9 DNA strand, fluorescein (FLSN) labeled HOX-A9 DNA strand were kindly supplied by the laboratory of Dr. John Bushweller, University of Virginia. All reagents were stored in single use aliquots at -80C. Assay Reagents: Assay buffer: 50 mM TRIS-HCl pH 7.5, 50 mM NaCl, 1 mM DTT. Add 0.05% BSA prior to reaction setup. Assay Procedure: 1.Dispense 1 ul of a 7 uM MLL-CXXC solution prepared in assay buffer into column 1-48. 2.Transfer 23 nl of compounds and unlabeled HOX-A9 per well. 3.Incubate for 5 minutes at ambient. 4.Dispense 1ul of a 50 nM FLSN-HOX-A9 solution prepared in assay buffer into columns 1-48 5.Centrifuge for 30 seconds at 1000 RPM. 6.Incubate for 30 minutes at ambient. 7.Read using the Envision reader fluorescent polarization protocol.
Potency is read from the fitted curve at half-maximal effect.

SMILES | Potency
COC([CH2][Hg])CNC(=O)c1ccccc1OCC(=O)O (stereo not given) | inactive
CC(C)COC(=O)n1c(=O)oc2ccc(S(=O)(=O)N3CCCCC3)cc21 | inactive
O=C(OCC1O[C@@H](OC(=O)c2cc(O)c(O)c(O)c2)[C@@H](OC(=O)c2cc(O)c(O)c(O)c2)[C@@H](OC(=O)c2cc(O)c(O)c(O)c2)[C@@H]1OC(=O)c1cc(O)c(O)c(O)c1)c1cc(O)c(O)c(O)c1 (stereo not given in full) | 31.6 µM (active)
CCOC(=O)C(NS(=O)(=O)c1ccc(C)cc1)(C(F)(F)F)P(=O)(OCC(C)C)OCC(C)C (stereo not given) | inactive
CN1CCCC(=C(c2cccs2)c2cccs2)C1 | inactive
